Bioassay records from PubChem BioAssay.
ELG1 genotox: inducers of genotoxicity in HEK293T ELG1-luciferase cells | 330,000 tested, 1.3% active | HEK293T ELG1-luciferase reporter, luminescence, 16 h | AID 504466 | Potency, µM (series often up to 46 µM), without a hit: at the highest dose activity change, positive = activation, hits mostly activators; note: % of control where 0% means no effect; nearly all actives have a fitted effect of over 60% in size
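Reporter readout depends on ELG1 protein level, which increases with genetic stress. After 16 hr compound exposure at 37 °C, luciferase activity was quantified using ONE-Glo.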
SMN2 splice up: increases expression of the SMN2 splice variant; HEK293 SMN2-luciferase splicing reporter, luminescence, 30-36 h; Potency, µM (highest dose often 46.1 µM), for inactives: at the highest dose activity change, positive = activation, actives largely listed as activators; 210,000 tested, 2.8% active; note: % of control where 0% means no effect; nearly all actives have a fitted effect of over 55% in size
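qHTS luciferase splicing reporter: luminescence rises when SMN2 exon 7 is included in transfected HEK293 cells. Compound exposure lasted 30-36 h at 37C, with 4.5 mM final sodium butyrate as control, followed by a ONE-Glo read.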
Rab9 prom act: activates the Rab9 promoter. 320,000 tested, 2.8% active. AID 485297. Potency, µM (series often up to 9.22 µM), for the others: at the top dose activation, negative = inhibition, most hits filed as activators. Huh7 Rab9 promoter-luciferase reporter, luminescence, 24 h; note: % of control where 0% means no effect; nearly all actives have a fitted effect of over 60% in size
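Quantitative HTS format; Huh7 Rab9-luciferase reporter cells (1500/well) receive compound 2 h post-plating, incubate 24 h at 37 °C, then get luciferase reagent for 10 min before luminescence reading.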
ELG1 DNA repair: blocks ELG1-dependent DNA repair in HEK293T cells | HEK293T ELG1-luciferase reporter, luminescence, 16 h; DNA damage induced by 5-fluorouridine | Potency, µM (doses to about 46.1 µM), without a hit: top-dose activity change, negative = inhibition, most hits filed as inhibitors | 330,000 tested, 2.3% active | AID 504467; note: % is set by controls: 0 for no effect and ±100 for the full control effect; nearly all actives have a fitted effect of over 55% in size
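Cells (2,000 per well) received 5-fluorouridine plus test compound or DMSO and were incubated 16 hr at 37 °C, 5% CO2. Luciferase activity was read by luminescence 30 min after ONE-Glo addition; signal suppression marked inhibition of damage-induced ELG1 function.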
NPC1 promoter act: NPC1 promoter activation; Huh7 NPC1 promoter luciferase reporter, 24 h; Potency, µM (doses to about 9.22 µM), for inactives: top-dose activation, most hits filed as activators; 320,000 tested, 2.4% active; AID 485313; note: % of control where 0% means no effect; nearly all actives have a fitted effect of over 60% in size
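Cells: Huh7 expressing luciferase under the NPC1 promoter, 1500/well. Seeded 2 h, compound added, incubated 24 h at 37 °C. Luciferase reagent, 10 min ambient, then luminescence.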
FLuc counter: counter-screen for miR-21 project: firefly luciferase inhibitors or activators | Potency, µM (series often up to 57.5 µM), for inactives: at the top dose activity change, negative = inhibition, most hits filed as inhibitors | purified FLuc, Km substrates, luminescence inhibition | 360,000 tested, 6.9% active | AID 588342;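 note: plate controls were vehicle for no effect and reference inhibitor for full effect; nearly all actives have a fitted effect of over 55% in size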
Target sequence (P08659 whole entry, looked up): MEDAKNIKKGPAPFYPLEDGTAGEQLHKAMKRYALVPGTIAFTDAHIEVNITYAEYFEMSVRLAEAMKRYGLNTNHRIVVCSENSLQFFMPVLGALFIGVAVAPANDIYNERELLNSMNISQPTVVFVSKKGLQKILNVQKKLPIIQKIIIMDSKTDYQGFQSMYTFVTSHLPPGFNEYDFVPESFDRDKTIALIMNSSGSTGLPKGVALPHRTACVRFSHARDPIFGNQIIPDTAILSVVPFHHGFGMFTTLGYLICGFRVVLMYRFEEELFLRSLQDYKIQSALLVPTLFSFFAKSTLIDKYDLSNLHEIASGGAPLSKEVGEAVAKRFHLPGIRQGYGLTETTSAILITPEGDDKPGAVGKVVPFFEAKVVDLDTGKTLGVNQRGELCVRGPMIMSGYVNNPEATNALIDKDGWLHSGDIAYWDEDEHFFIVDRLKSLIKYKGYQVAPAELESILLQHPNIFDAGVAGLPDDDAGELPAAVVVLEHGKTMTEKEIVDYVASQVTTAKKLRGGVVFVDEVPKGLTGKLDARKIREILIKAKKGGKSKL
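Purified P. pyralis luciferase (10nM final) with 10uM D-luciferin and 10uM ATP (Km levels) in 50mM Tris acetate pH 7.5, 10mM Mg acetate, 0.01% Tween-20, 0.05% BSA; qHTS 6-point titration, ~60 µM downward; luminescence read.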
The depositor's hits bear a star; u = inconclusive; x = no result given; [ ] = remark or other dose. Compounds with a hit are over-represented: about 9.2% of the library has one in this group of screens. Calls come from the whole dose curve; as a rule, active = well fitted curve in the direction sought with a large enough effect; inconclusive = small, poorly fitted or top-dose-only effect, or another doubt; inactive = no such curve, though single readings can be large; an effect the other way counts as inactive or inconclusive. Potency is the fitted concentration of half-maximal effect.

SMILES	ELG1 genotox	SMN2 splice up	Rab9 prom act	ELG1 DNA repair	NPC1 promoter act	FLuc counter
Cc1cc(Cl)ccc1OCC(=O)Nc1nc(N)nc(N)n1	x	-7%[9.22 µM]	x	x	x	x
Cc1ccc(C(=O)NC(=S)Nc2cc(-c3nc4ccccc4s3)ccc2C)cc1	u	8%	29%	u	-3%	9.5µM*
O=S(=O)(c1ccc2c(c1)OCCO2)C1CCC(O)CC1 (stereo not drawn)	x	x	2%	x	0%	5%
CCOc1ccc(-c2cc(C(=O)N3CCN(C)CC3)c3ccccc3n2)cc1	u	11µM*	2.5µM*	u	2.8µM*	0.6µM*
O=C(Nc1ccc(Cl)cc1)c1ccc(CN2CCc3ccccc3C2)cc1	-3%	x	-25%	u	-25%	1%
Cc1ccccc1Cn1ccc(NC(=O)c2cc3nc(-c4ccco4)cc(C(F)(F)F)n3n2)n1	2%	-16%	4%	9%	-2%	2%
Cc1ccc(Nc2c(-c3ccc(N4CCOCC4)cc3)nc3cnccn23)cc1	u	x	16%	u	17%	5.4µM*
O=S(=O)(Nc1ccc(-c2cn3c(n2)SCC3)cc1)c1cccs1	3%	-25%	-9%	-15%	-1%	-17%
COc1cc(O)c2c(=O)c(O)c(-c3ccc(O)c(O)c3)oc2c1	x	-3%	x	x	x	x
Cc1ccc(C)c(S(=O)(=O)Nc2ccc(C(=O)N3CCC3)cc2)c1	2%	x	0%	11%	-1%	2%
Cc1ccc(C)c2[nH]c(=O)c(CN(Cc3nnnn3C3CCCCC3)CC3CCCO3)cc12 (stereo not drawn)	-9%	1%	7%	u	2%	-6%
N#Cc1cn(-c2ccccc2)nc1-c1cc2ccccc2oc1=O	u	x	-1%	u	13%	0%
O=C(NC1CC(=O)N(c2ccccc2)C1)c1ccc(S(=O)(=O)N2CCOCC2)cc1 (stereo not drawn)	x	x	x	x	x	-4%
COC1=C[C@@H](C)C2CC3OC(=O)C[C@H]4C(C)=C(OC)C(=O)C([C@@]2(C)C1=O)[C@@]34C (stereo partly drawn)	x	-1%	x	x	x	x
COc1ccc(/C=C2\C(=O)ON=C2c2cccc([N+](=O)[O-])c2)cc1	1%	9%	-3%	2%	-4%	24µM*
CCc1ccc2nc(NC(=O)CN3C(=O)NC4(CCCC4)C3=O)sc2c1	0%	x	x	u	x	x
COc1ccc(C2=NN3C(C2)c2ccccc2OC32C(=O)N(C)c3ccccc32)cc1 (stereo not drawn)	15µM*	4%	4%	u	3%	11µM*
COc1cccc(COc2ccc3ccc(=O)oc3c2)c1	u	x	3.2µM*	u	u	13µM*
CC1CCN(c2nn3c(=O)c(C(=O)NCc4ccc(Cl)cc4)cnc3s2)CC1	x	x	x	x	x	-4%
O=C(O)c1cccc(-c2noc(-c3cccc(Cl)c3)n2)c1	u	x	u	u	0.089µM*	0.019µM*
O=C(Cc1ccccc1)NNC(=O)Nc1ccc(Cl)c(Cl)c1	-6%	5%	-9%	-26%	-2%	0%
CCC(C)OC(=O)n1ccc(C(=O)Nc2nccs2)n1 (stereo not drawn)	7%	41%	4%	u	0%	17µM*
Oc1ccc(Br)cc1-c1nc2cnccn2c1NC1CCCC1	-8%	u	-2%	23µM*	0%	5%
Cc1c(C(=O)N/N=C/c2ccc(O)c(Br)c2)sc(N)c1C#N	u	u	-6%	-25%	-4%	13µM*
CCOc1cc(N2CCOCC2)c(OCC)cc1NC(=O)c1cc(-c2ccco2)nc2ccccc12	-13%	-22%	-6%	2.6µM*	-7%	-8%
SMILES	ELG1 genotox	SMN2 splice up	Rab9 prom act	ELG1 DNA repair	NPC1 promoter act	FLuc counter
Cc1ccccc1OCc1nc2ccccc2c(=O)n1/N=C/c1ccco1	-2%	7%	12%	u	14%	u
COc1ccc(Cc2nc3ccc(C(=O)NCCc4ccccc4)cc3o2)cc1	x	x	x	x	x	4%
Cc1ccc(Nc2c(-c3ccc(N4CCOCC4)cc3)nc3ncccn23)cc1	-2%	9%	-3%	-25%	-2%	u
COc1ccc(-c2cc(C(=O)NCCc3ccc(S(N)(=O)=O)cc3)c3ccccc3n2)cc1	-16%	-12%	26%	u	4%	7.6µM*
NC(=O)c1ccccc1NC(=O)Nc1cccc(Cl)c1	8%	12%	-8%	8%	1%	15µM*
COC(=O)Cc1ccc(NC(=S)N2CCCCC2C)cc1 (stereo not drawn)	10%	6%	18%	u	10%	4.8µM*
O=C(Nc1cccc(S(=O)(=O)N2CCCC2)c1)c1ccc2ccccc2n1	-12%	-58%	-2%	21µM*	-4%	u
COc1cccc(C(=O)Nc2nc3ccccc3s2)c1	4.1µM*	x	2µM*	u	3.5µM*	2.1µM*
CCCCc1nc2cc(C(=O)N3CCCC3)ccc2o1	u	x	2.8µM*	u	u	u
Cc1cc(-c2ccc([N+](=O)[O-])cc2)nc2ccccc12	8%	u	1%	24%	1%	u
O=C(COCc1cc(-c2ccc3c(c2)OCO3)on1)Nc1cc(Cl)ccc1O	x	x	x	x	x	3%
COc1cc(NC(=O)c2csc(N)n2)cc(C(=O)Nc2cccc(C(F)(F)F)c2)c1	-14%	x	-21%	23µM*	21%	u
Cc1ccc(O)c(NC(=O)c2noc3c2CCc2ccccc2-3)c1	23µM*	-51%	u	u	u	5%
S=C(NCc1cccnc1)Nc1ccc(Oc2ccc(Cl)cc2)cc1	-11%	x	-2%	10µM*	2%	-3%
CC(=O)N1N=C(c2ccc(C)cc2)OC1c1ccc(C(C)C)cc1 (stereo not drawn)	u	u	2.5µM*	u	2.5µM*	3µM*
Cc1ccc(-n2nc(C(=O)N3CCCCC3C)c(=O)n(C)c2=O)cc1 (stereo not drawn)	x	x	x	x	x	5%
Cc1cccn2cc(-c3ccccc3)nc12	u	11µM*	1.8µM*	u	1.6µM*	3µM*
Cc1ccc(C(=O)Nc2ccc3c(c2)OCO3)cc1S(=O)(=O)N1CCOCC1	0%	x	29%	u	u	u
COc1ccc(C(CNC(=O)c2cccc([N+](=O)[O-])c2)N2CCOCC2)cc1 (stereo not drawn)	x	x	x	x	x	5%
CCCCN(CC)CCNC(=O)c1c(C)oc2ncnc(N3CCOCC3)c12	x	x	x	x	x	-4%
Cc1cccc(NC(=S)NNC(=O)c2cccc([N+](=O)[O-])c2)c1	-2%	x	2%	-6%	-5%	u
COc1ccc(Cc2nc3ccc(C(=O)N4CCCCC4CCO)cc3o2)cc1 (stereo not drawn)	2%	x	-4%	-3%	9%	-7%
O=P(c1ccccc1)(c1ccccc1)C(O)c1ccccn1 (stereo not drawn)	0%	x	1%	1%	6%	0%
CCOc1cc(/C=C2\COc3ccccc3C2=O)cc(Br)c1OCC(=O)N(C)C	-10%	x	3%	u	-16%	u
